# Laboratory results taken from PubChem BioAssay AID977627 (Broad Institute, 2014).
# Results filed as inconclusive are left out. Active and inactive are the calls of the source. How the calls were made is not given here.
# Experiment: E. coli strain growth, wild-type against H38 humanized mutant – H38 mutant GFP vs wild-type RFP, cherry-pick, dose response (AID 977627)
# Details: E. coli H38 humanized ribosome GFP strain, fluorescence, 24 h; activity: measured here: wild-type RFP strain growth, at 50 µM, stronger effect = lower value; series mostly up to 50 µM
SMILES,activity [%],outcome
COC(=O)c1c(NC(=O)CCC(=O)O)sc(Cc2ccccc2)c1C,-41.2,–
CCOc1ccccc1NC(=O)c1ccc2ccccc2c1,5.09,inactive
Cc1noc(C)c1NC(=O)Nc1ccc2c(c1)C(=O)N([C@H](C)CO)C[C@@H](C)[C@@H](CN(C)C(=O)Nc1ccc3c(c1)OCO3)OCCCC[C@@H](C)O2,-3.93,–
CC1(Cc2ccccc2C#N)C(=O)Nc2cc(-c3ccccc3Cl)ccc21 (stereo not given),-20,–
